In publication PMC11062922 (Nature Chemical Biology, 2023) one finds potency estimated from few doses data, which are given here for ten molecules.

Parameters in all cases: species or system human, MV4-11 + K-562 + COLO205 + SK-N-BE2 + OVCAR-8
Experiment [1] relates to CSNK1D. The note with it: read-out: apparent Kd, n = 1.
Experiment [2] relates to ATM. Particulars: read-out: apparent Kd, n = 1.
Experiment [3] relates to AURKA. Particulars: read-out: apparent Kd; compound concentrations:100 nM and 1000 nM (sheet 'Samples'); n = 1.
In experiment [4] the test system is BCR. Particulars: read-out: apparent Kd; compound concentrations:100 nM and 1000 nM (sheet 'Samples'); n = 1.
For experiment [5], the system named is CAMKK2. Particulars: read-out: apparent Kd, n = 1.
For experiment [6], the system named is CHEK1. The note with it: read-out: apparent Kd, n = 1.
Experiment [7] has as its system EPHA4. Particulars: read-out: apparent Kd; compound concentrations:100 nM and 1000 nM (sheet 'Samples'); n = 1.
Experiment [8] has as its system EPHA5. Particulars: read-out: apparent Kd; compound concentrations:100 nM and 1000 nM (sheet 'Samples'); n = 1.
Experiment [9] concerns EPHB2. The note with it: read-out: apparent Kd; compound concentrations:100 nM and 1000 nM (sheet 'Samples'); n = 1.
The test system of experiment [10] is EPHB4. Particulars: read-out: apparent Kd; compound concentrations:100 nM and 1000 nM (sheet 'Samples'); n = 1.
Experiment [11] deals with PRKACB. The note with it: read-out: apparent Kd; compound concentrations:100 nM and 1000 nM (sheet 'Samples'); n = 1.
Experiment [12] has as its system PRKAG2. Particulars: read-out: apparent Kd, n = 1.
Experiment [13] relates to TNK1. The note with it: read-out: apparent Kd; compound concentrations:100 nM and 1000 nM (sheet 'Samples'); n = 1.
Experiment [14] has as its system TNK2. The note with it: read-out: apparent Kd; compound concentrations:100 nM and 1000 nM (sheet 'Samples'); n = 1.
Experiment [15] concerns MAPK9. Particulars: read-out: apparent Kd, compound concentrations: 100 nM and 1000 nM (sheet 'Samples'), n = 1.
Experiment [16] concerns MARK3. Particulars: read-out: apparent Kd, n = 1.
In experiment [17] the test system is PRKACA. Particulars: read-out: apparent Kd; compound concentrations:100 nM and 1000 nM (sheet 'Samples'); n = 1.
Experiment [18] relates to CDK16. Particulars: read-out: apparent Kd, compound concentrations: 100 nM and 1000 nM (sheet 'Samples'), n = 1.
Experiment [19] deals with RPS6KA4. Particulars: read-out: apparent Kd, n = 1.
For experiment [20], the system named is STK4. The note with it: read-out: apparent Kd, n = 1.
Where [21] appears, read: compound concentrations:100 nM and 1000 nM (sheet 'Samples').

Like-named read-outs stand apart in the source and are kept apart here.

Consider `Cl.ON=C1CCc2cc(-c3nc(C4CCNCC4)[nH]c3-c3ccncc3)ccc21` [SB-614067-R], for which the potency estimated from few doses in experiment [1] (setting [21]) was 436 nM.

For `Cl.Cl.NCC(C(=O)Nc1cc(Br)c(-c2ccnc3[nH]ccc23)s1)c1ccccc1.NCC(C(=O)Nc1cc(Br)c(-c2ccnc3[nH]ccc23)s1)c1ccccc1` (stereo not drawn) [GSK1269851A], the potency estimated from few doses in [2] (setting [21]) is 275 nM; in experiment [3] it was 768 nM; in experiment [4], 90.4 nM; in experiment [5] (setting [21]) it was 1310 nM; in experiment [6] (setting [21]), 1700 nM; in experiment [7], 510 nM. Besides, the potency estimated from few doses in experiment [8] was 74.9 nM; in experiment [9], 94.9 nM; in experiment [10], 54.6 nM; in [11] it was 1920 nM; in experiment [12] (setting [21]), 111 nM; in [13] it was 62.7 nM. The potency estimated from few doses in experiment [14] is 46.6 nM.

As to `Fc1ccc(-c2c(-c3ccncc3)[nH]c3cccnc23)cc1` [RO1153853-000], the potency estimated from few doses is 99.4 nM in experiment [1] (compound concentrations: 100 nM and 1000 nM (sheet 'Samples'), CATDS: 0.18196610661617901); 541 nM in experiment [15] (CATDS: 7.2614011783570201E-2).

Consider `CCn1c(-c2nonc2N)nc2c(C#CC(C)(C)O)nc(O[C@@H](CN)c3ccccc3)cc21.O=C(O)C(F)(F)F` [GSK1007102B], for which the potency estimated from few doses in [16] (setting [21]) is 163 nM; in experiment [17], 37.5 nM; in experiment [11], 41.1 nM; in experiment [12] (setting [21]), 121 nM.

As for `CN(C)CCNC(=O)Nc1ccc(N(C)c2ccnc(Nc3ccc(CS(C)(=O)=O)cc3)n2)cc1.Cl` [GW830900A], the potency estimated from few doses in experiment [3] is 893 nM.

Regarding `CCN(CC)Cc1ccc(Nc2nccc(-c3cnn4ncccc34)n2)cc1` [GW780056X], the potency estimated from few doses was 196 nM in experiment [18] (CATDS: 4.3242463436831802E-2); 47.8 nM in experiment [1] (compound concentrations: 100 nM and 1000 nM (sheet 'Samples'), CATDS: 9.4015783065552402E-2).

Turning to `O=C(O)C(F)(F)F.O=c1[nH]ccc2nc(N[C@@H]3CCNC3)nc(Nc3ccc4c(c3)S(=O)(=O)CC4)c12` [GSK2181306A], the potency estimated from few doses in [18] (CATDS: 1.11902252687631E-2) was 620 nM; in experiment [6] (compound concentrations: 100 nM and 1000 nM (sheet 'Samples'), CATDS: 1.0862390298074001E-2) it was 672 nM; in experiment [1] (compound concentrations: 100 nM and 1000 nM (sheet 'Samples'), CATDS: 9.27581508882039E-3), 1080 nM; in experiment [16] (compound concentrations: 100 nM and 1000 nM (sheet 'Samples'), CATDS: 1.24991581563988E-2) it was 470 nM; in experiment [12] (compound concentrations: 100 nM and 1000 nM (sheet 'Samples'), CATDS: 1.2141088500549201E-2), 504 nM; in [19] (compound concentrations: 100 nM and 1000 nM (sheet 'Samples'), CATDS: 1.6454900639240402E-2), 258 nM. For the same molecule, the potency estimated from few doses in [20] (compound concentrations: 100 nM and 1000 nM (sheet 'Samples'), CATDS: 2.0109118463760199E-2) is 175 nM.

As to `c1ccc(-c2n[nH]cc2Nc2ccnc3ccccc23)nc1` [GW694077X], the potency estimated from few doses was 1390 nM in experiment [1] (compound concentrations: 100 nM and 1000 nM (sheet 'Samples'), CATDS: 2.5323353021981399E-2); 1900 nM in experiment [15] (CATDS: 2.3391396830632599E-2).

Regarding `O=C(O)C(F)(F)F.O=c1[nH]ccc2nc(N[C@@H]3CCNC3)nc(Nc3cc(Cl)cc(Cl)c3)c12` [GSK2188764A], the potency estimated from few doses in [6] (setting [21]) is 711 nM; in experiment [16] (setting [21]), 153 nM; in experiment [12] (setting [21]), 632 nM; in experiment [19] (setting [21]), 472 nM; in experiment [20] (setting [21]) it was 913 nM.

Turning to `COc1cc(Nc2nccc(-c3cnn4ncccc34)n2)cc(OC)c1` [GW801372X], the potency estimated from few doses in [2] (compound concentrations: 100 nM and 1000 nM (sheet 'Samples'), CATDS: 3.2681942140962102E-2) is 274 nM; in experiment [5] (compound concentrations: 100 nM and 1000 nM (sheet 'Samples'), CATDS: 1.8078594286366201E-2) it was 1750 nM; in experiment [18] (CATDS: 1.6995450779384601E-2), 2320 nM; in [1] (compound concentrations: 100 nM and 1000 nM (sheet 'Samples'), CATDS: 1.8156615660070499E-2) it was 1710 nM; in experiment [15] (CATDS: 1.8501615721313099E-2), 1580 nM.
